Screening data: PubChem BioAssay, Broad Institute
DUX4 txn inh: inhibitors of DUX4-driven ZSCAN4 reporter expression, primary screen, 293T cells, Gaussia and Italica luciferase; 293T-iDUX4 ZSCAN4-Gaussia luciferase reporter, 24 h; active compounds read low; 0.8% of 37,000 active; activity change, negative = inhibition, % (no concentration beside the values);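 active = mean inhibition of at least 10% in the main channel, exceeding the control channel by a set limit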;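 also: 0% = median of neutral control wells and -100% = median of positive control wells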
An asterisk follows results filed as active; ! = a repeat was not active. The entries come from a sample that favours hits as a whole.

SMILES	DUX4 txn inh
O=C(C[C@H]1C[C@H]2c3cc(NC(=O)Cc4ccncc4)ccc3O[C@H]2[C@H](CO)O1)NCc1cc(F)ccc1F	-36*
CCCNC(=O)C[C@@H]1CC[C@@H]2[C@H](COC[C@@H](O)CN2C(=O)C2CCOCC2)O1	6
OC[C@@H]1[C@H](c2ccc(C#Cc3cccnc3)cc2)[C@H]2CN(Cc3ccccc3F)CCCCN12	-57*
CN(C)C(=O)c1ccc(-c2ccc(C3[C@@H]4CN(Cc5ccc6c(c5)OCO6)C[C@H]3N4)cc2)cc1 (some centres undefined)	-30*!
COc1ccccc1NC(=O)N(C)C[C@H]1OCc2cn(nn2)CCCC(=O)N([C@@H](C)CO)C[C@H]1C	2
C[C@H](CO)N1C[C@H](C)[C@H](CN(C)C(=O)Nc2ccc3c(c2)OCO3)Oc2ccc(NC(=O)Cn3cnnn3)cc2C1=O	-2
COc1cccc(S(=O)(=O)N2CCCCN3[C@@H](CO)[C@@H](c4ccc(C5=CCCCC5)cc4)[C@@H]3C2)c1	-1
Cc1ccccc1-c1ccc(C2[C@H]3CNC[C@@H]2N3S(=O)(=O)c2cccc(F)c2)cc1 (some centres undefined)	2
COc1cccc(-c2ccc(C3[C@@H]4CN(S(=O)(=O)Cc5ccccc5)C[C@H]3N4)cc2)c1 (some centres undefined)	-22*
Cc1cccc(-c2ccc([C@@H]3[C@H](CO)N4CCCCN(S(=O)(=O)c5ccccc5F)C[C@@H]34)cc2)c1	-5
COc1ccc(-c2ccc([C@@H]3[C@@H](CO)N4C(=O)CN(C(=O)C5CC5)C[C@@H]34)cc2)cc1	-4
Cn1cnc(S(=O)(=O)N2CC[C@@H]3[C@H](CO)Nc4ccc(C5=CCCCC5)cc4[C@@H]32)c1	9
Cc1cccc(-c2ccc([C@@H]3[C@@H](CO)N4C(=O)CN(C(=O)c5ccccc5)C[C@@H]34)cc2)c1	-8
N#C[C@H]1[C@@H](c2ccc(C3=CCCC3)cc2)[C@@H](CO)N1C(=O)c1cccc(F)c1	-5
COCC(=O)N1CC(=O)N2[C@@H](CO)[C@@H](c3ccc(C#Cc4cccnc4)cc3)[C@@H]2C1	-2
COC(=O)N(C)C[C@H]1OCc2ccccc2-c2c(n(C)c3ccccc23)C(=O)N([C@@H](C)CO)C[C@@H]1C	15
CN1c2ccc(-c3ccccc3F)cc2[C@@H]2[C@@H](CCN2C(=O)c2ccccn2)[C@H]1CO	4
CCC(=O)N1CCC2(CC1)CN(C(=O)CC)[C@@H](CO)c1[nH]c3cc(OC)ccc3c12	18
C[C@@H]1CN([C@H](C)CO)C(=O)c2c(c3ccccc3n2C)-c2ccccc2CO[C@@H]1CN(C)Cc1ccc(O)cc1	-8
O=C(NC1CCCC1)N1CCCCN2[C@H](C1)[C@H](c1ccc(-c3ccccc3)cc1)[C@@H]2CO	1
CN1c2ccc(-c3cccc(F)c3)cc2[C@@H]2[C@@H](CCN2C(=O)Cc2cccnc2)[C@@H]1CO	5
O=C(NC[C@H]1[C@H](c2ccccc2)[C@H](CO)N1C(=O)C1CCC1)NC1CCCC1	0
COCCNC(=O)C[C@H]1CC[C@H]2[C@@H](COC[C@H](O)CN2C(=O)c2cc(Cl)cc(Cl)c2)O1	0
C/C=C/c1ccc(C2[C@@H]3CN(S(=O)(=O)c4ccccc4F)C[C@H]2N3)cc1 (some centres undefined)	-6
C[C@@H]1CN([C@H](C)CO)C(=O)c2c(c3ccccc3n2C)-c2ccccc2CO[C@@H]1CN(C)Cc1cccc(C(F)(F)F)c1	-5
SMILES	DUX4 txn inh
CC=Cc1ccc2n(c1=O)C[C@@H]1[C@@H](CO)[C@H](C(=O)NCc3ccc4c(c3)OCO4)[C@H]2N1C(C)=O (mixture of isomers)	2
C[C@H]1CN([C@@H](C)CO)S(=O)(=O)c2ccc(-c3cncnc3)cc2O[C@H]1CN(C)Cc1ccc(Oc2ccccc2)cc1	0
CN1c2ccc(C#Cc3cccnc3)cc2[C@@H]2[C@@H](CCN2C(=O)c2cccc(F)c2)[C@H]1CO	-37*
CN(C)C(=O)c1ccc(-c2ccc(C3[C@@H]4CN(S(=O)(=O)c5ccccc5F)C[C@H]3N4)cc2)cc1 (some centres undefined)	1
O=C(C[C@@H]1C[C@@H]2c3cc(NC(=O)Cc4ccncc4)ccc3O[C@@H]2[C@H](CO)O1)NCc1cc(F)ccc1F	7
COCC#Cc1ccc([C@@H]2[C@H]3CN(S(=O)(=O)c4ccc(OC)cc4)CCCCN3[C@H]2CO)cc1	0
O=C(c1ccccc1F)N1CC[C@H]2[C@H](CO)Nc3ccc(C#Cc4ccc(F)cc4)cc3[C@H]21	-6
CN(C)C(=O)[C@H]1[C@H](CO)[C@H]2Cn3c(ccc(C4=CCCCC4)c3=O)[C@H]2N1Cc1ccc2c(c1)OCO2	6
Cc1noc(C)c1NC(=O)N[C@@H]1CC[C@@H](CC(=O)N2CCN(C)CC2)O[C@@H]1CO	-2
O=C(c1ccncc1)N1C[C@@H]2N[C@H](C1)C2c1ccc(-c2ccncc2)cc1 (some centres undefined)	5
N#Cc1ccc(-c2ccc([C@H]3[C@H]4CN(C(=O)Cc5ccccc5)CC(=O)N4[C@H]3CO)cc2)cc1	-1
CN1CCCCN2[C@H](CO)[C@H](c3ccc(C#CC4(O)CCCC4)cc3)[C@H]2C1	-1
COc1cccc(CN2[C@H](CO)[C@@H](c3ccccc3)C23CN(C(=O)C2CC2)C3)c1	-6
C[C@@H](NC(=O)[C@H]1[C@H](CO)[C@H]2Cn3c(ccc(C4=CCCCC4)c3=O)[C@H]2N1C)c1ccccc1	-7
C[C@@H]1CN([C@@H](C)CO)C(=O)c2c(c3ccccc3n2C)-c2ccccc2CO[C@@H]1CN(C)Cc1ccc(-c2ccccc2)cc1	13
Cc1cccc(-c2ccc(C3[C@@H]4CN(C(=O)Cc5ccncc5)C[C@H]3N4)cc2)c1 (some centres undefined)	1
COc1ccccc1-c1ccc(C2[C@@H]3CN(C(=O)c4ccncc4)C[C@H]2N3)cc1 (some centres undefined)	9
COc1ccc(S(=O)(=O)N2CCCCN3[C@H](CO)[C@@H](c4ccc(C5=CCCC5)cc4)[C@@H]3C2)cc1	1
CCCC#Cc1ccc([C@H]2[C@@H](CO)N3CCCCN(Cc4ccncc4)C[C@@H]23)cc1	6
CN(C)C(=O)[C@H]1[C@H](CO)[C@H]2Cn3c(ccc(C4=CCCC4)c3=O)[C@@H]1N2C(=O)Nc1ccccc1	-1
N#C[C@@H]1[C@H](c2ccc(C#CC3CCCCC3)cc2)[C@H](CO)N1C(=O)Nc1ccc(F)cc1	-1
COc1ccc(C#Cc2ccc3c(c2)[C@@H]2[C@@H](CCN2C(C)=O)[C@@H](CO)N3)cc1	19
CC(=O)N1[C@H](C(=O)N(C)C)[C@@H](CO)[C@@H]2Cn3c(ccc(-c4ccccc4F)c3=O)[C@@H]21	6
CC(=O)N1[C@H](CO)[C@@H](c2ccc(C3=CCCC3)cc2)C12CN(C(=O)C1CC1)C2	7
CC(=O)N1CC[C@@H]2[C@@H](CO)Nc3ccc(-c4cccc(F)c4)cc3[C@@H]21	13
C[C@H](NC(=O)C[C@@H]1CC[C@H]2[C@@H](COC[C@@H](O)CN2C(=O)Nc2cccc(F)c2)O1)c1ccccc1	9
CO[C@H]1CN(C)C(=O)c2ccc(NS(C)(=O)=O)cc2OC[C@@H](C)N(S(C)(=O)=O)C[C@@H]1C	2
CCN1[C@@H]2c3ccc(-c4ccncc4)c(=O)n3C[C@H]1[C@H](CO)[C@H]2C(=O)Nc1ccccc1	2
